Some test systems named below: T-47D breast; BT-549 breast; MDA-MB-435 melanoma; SW-620 colon; MCF7 breast; HCT-116 colon; HCC-2998 colon; KM12 colon.
What all share (test): NCI-60 one-dose screen, 48 h (100 = growth as untreated, 0 = no growth, -100 = all killed)
What all share (settings): 10 µM unless noted

About 83,000 compounds went through this panel and 20% of them were active in at least one assay; those are over-represented in the sample as a whole.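 Values shown are percent growth following 48 h exposure of cells in 96-well plates to a single concentration of compound; below 10 was considered active.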 Values without a mark were called inactive. Active and inactive are the calls of the source.

The values that follow come from PubChem BioAssay (NCI).

As for `Oc1ccc(CSc2nnc(-c3ccc(Oc4ccccc4)cc3)n2-c2ccccc2)c2cccnc12`, the growth is 4.84% (active) in the test with T-47D breast; 21.7% with BT-549 breast; 13.7% with MDA-MB-435 melanoma; 12.8% in the test on SW-620 colon; 4.86% (active) in the test with MCF7 breast; 14.5% in the test with HCT-116 colon. In addition, the growth in the test with HCC-2998 colon is 30.3%.
As for `O=C(CCCCCCN1CC(=O)N2[C@@H](c3cccc(Br)c3)c3[nH]c4ccccc4c3C[C@H]2C1=O)NO`, the growth was 17.2% in the test on T-47D breast; 57.9% in the test with BT-549 breast; 14% in the test with MDA-MB-435 melanoma; 15% in the test on SW-620 colon; 21.4% in the test on MCF7 breast; 8.35% (active) with HCT-116 colon. Further, the growth in the test on HCC-2998 colon was 41.6%.
As to `O=C1c2c(c3c4cc(O)ccc4oc3c3[nH]c4ccccc4c23)C(=O)N1O`, the growth in the test with T-47D breast was -17% (active); in the test on BT-549 breast it was -9.43% (active); in the test with MDA-MB-435 melanoma, -13.8% (active); in the test on SW-620 colon, 4.5% (active); with MCF7 breast, 6.15% (active); with HCT-116 colon, -45.8% (active). Further, the growth with HCC-2998 colon is 34.6%.
For the compound `Cc1cc(F)cc(NS(=O)(=O)c2ccc(-c3cnc(C4CC4)o3)cc2)c1`, the growth is 26.7% in the test with T-47D breast; 48.8% in the test on BT-549 breast; -20.9% (active) in the test with MDA-MB-435 melanoma; 24.7% in the test on SW-620 colon; 21.4% in the test with MCF7 breast; 19.5% with HCT-116 colon. Besides, the results for the growth in the test on HCC-2998 colon and with KM12 colon were 24.9% and 18.3%, respectively.
`COc1ccc(NC(=O)[C@H](C)N)cc1C(=O)Nc1cccc(-c2cc(=O)c3c(OC)c(OC)c(OC)cc3o2)c1`: the growth in the test with T-47D breast is 41%; in the test on BT-549 breast it was 78.4%; with MDA-MB-435 melanoma, 82.1%; with SW-620 colon, 94%; in the test on MCF7 breast, 57.8%; in the test with HCT-116 colon, 75%. The growth in the test on HCC-2998 colon is 65.2%.
With `CCOC(=O)/C(F)=C/C1CC1CCc1cccc(C(F)(F)F)c1` (stereo unspecified), the growth is 108% in the test with T-47D breast; 113% in the test on BT-549 breast; 103% in the test with MDA-MB-435 melanoma; 102% in the test with SW-620 colon; 95% in the test on MCF7 breast; 110% in the test with HCT-116 colon. The results for the growth with HCC-2998 colon and in the test with KM12 colon were 109% and 99.1%, respectively.
On to `Nc1nc(-c2cccc([N+](=O)[O-])c2)c(N=Nc2ccccc2[N+](=O)[O-])s1`, for which the growth with T-47D breast is 42.3%; in the test on BT-549 breast, 34.4%; in the test on MDA-MB-435 melanoma, 67.7%; in the test with SW-620 colon, 6.99% (active); with MCF7 breast, 82.2%; in the test with HCT-116 colon it was -13.8% (active). Further, the values for the growth in the test on HCC-2998 colon and with KM12 colon were 84.9% and 54.2%, respectively.
Turning to `C#C[C@]1(O)CC[C@H]2[C@@H]3CC=C4c5sc(Nc6nc(C)cc(OC)n6)nc5CC[C@]4(C)[C@H]3CC[C@@]21C`, the growth in the test on T-47D breast is 59%; with BT-549 breast, 48%; in the test with MDA-MB-435 melanoma it was 34.7%; with SW-620 colon, 23.6%; in the test with MCF7 breast, 8.47% (active); in the test on HCT-116 colon it was 42.7%. For the same compound, the figures for the growth with HCC-2998 colon and with KM12 colon were 80.9% and 46.1%, respectively.
Regarding `O=C(CSc1ccc(-c2nc3ccccc3[nH]2)cn1)N1CCN(c2ccccc2F)CC1`, the growth in the test with T-47D breast is 16.7%; in the test with BT-549 breast, 27.8%; in the test with MDA-MB-435 melanoma, 53.9%; in the test on SW-620 colon, 106%; in the test with MCF7 breast it was 55.7%; with HCT-116 colon it was 68.1%. The growth in the test on HCC-2998 colon is 96.5%.
`Cc1ccc(NC(=O)c2cccc(CN3CCN(C)CC3)c2)cc1Oc1ccc(-c2[nH]nc3ncnc(N)c23)cc1`: the growth with T-47D breast is 82.6%; in the test with BT-549 breast, 95.8%; with MDA-MB-435 melanoma, 56.3%; in the test with SW-620 colon it was 48.6%; in the test with MCF7 breast, 41.4%; in the test with HCT-116 colon it was 57.4%. The growth with HCC-2998 colon is 99.4%; in the test with KM12 colon, 37.4%.
For `Cc1ccc(Cc2cnc(NC(=O)/C(C#N)=C/c3ccc(-c4ccc(Cl)cc4)o3)s2)cc1`, the growth with T-47D breast is 64.7%; in the test on BT-549 breast it was 96.7%; in the test with MDA-MB-435 melanoma it was 94.4%; with SW-620 colon it was 93.9%; in the test with MCF7 breast, 81.8%; in the test with HCT-116 colon, 88.9%. In addition, the growth in the test with HCC-2998 colon is 103%.
Consider `Cc1cnc2nc(NN)[nH]n12`, for which the growth in the test on T-47D breast is 98.4%; in the test with BT-549 breast, 111%; with MDA-MB-435 melanoma, 99.7%; in the test with SW-620 colon, 103%; in the test with MCF7 breast, 92.6%; with HCT-116 colon, 98.9%. Further, the growth was 108% in the test on HCC-2998 colon and 100% in the test on KM12 colon.
As for `O=c1c2c(O)cccc2oc2c3c(cc(O)c12)O[C@H]1OC=C[C@@H]31`, the growth was 57.4% in the test on T-47D breast; 95.2% with BT-549 breast; 83.3% with MDA-MB-435 melanoma; 78.1% with SW-620 colon; 8.3% (active) in the test on MCF7 breast; 86.6% in the test on HCT-116 colon. The growth in the test on HCC-2998 colon is 63.8%; with KM12 colon it was 82.4%.
Take `COc1ccc(C(=O)c2c(N)c(C#N)cn2-c2cccc(OC)c2)cc1`: the growth in the test on T-47D breast is 16%; in the test with BT-549 breast, 41.9%; with MDA-MB-435 melanoma, -37.3% (active); in the test with SW-620 colon, 9.11% (active); in the test with MCF7 breast, 17.5%; with HCT-116 colon it was 16.8%. Also, the growth in the test with HCC-2998 colon was 56.1%; with KM12 colon it was 23.7%.
As to `O=C(CCCCCCN1CC(=O)N2[C@@H](c3ccccc3)c3[nH]c4ccccc4c3C[C@H]2C1=O)NO`, the growth with T-47D breast was 25.7%; with BT-549 breast, 91.5%; in the test on MDA-MB-435 melanoma, 46.1%; in the test on SW-620 colon, 38.7%; in the test with MCF7 breast, 47.1%; with HCT-116 colon it was 20.9%. The growth in the test with HCC-2998 colon is 85.8%.
In the case of `CC(C)N=C(N/C(N)=N/c1nc2ccccc2s1)NC(C)C`, the growth is 58.4% in the test with T-47D breast; 70% with BT-549 breast; 35.9% with MDA-MB-435 melanoma; 33.3% in the test with SW-620 colon; 43.2% in the test on MCF7 breast; 17.7% in the test on HCT-116 colon. In addition, the growth in the test on HCC-2998 colon is 76.9%; in the test with KM12 colon, 65.9%.
